In PubChem BioAssay (NCATS):
Results filed as inconclusive are left out. Calls of active or inactive are those of the source. The call rests on the fitted dose curve; in most records, active means well fitted curve in the direction sought with a large enough effect; inconclusive means small, poorly fitted or top-dose-only effect, or another doubt; inactive means no such curve, though single readings can be large; an effect the other way counts as inactive or inconclusive. Starred links: 1 amine or outer side, 2 acyl side, 3 side chain; linkers in the order of their positions; H or OH if unused. Positions of bridges follow the written chain, without caps; N, C: chain ends. Non-standard residues stand in square brackets, D forms with d. Residues, ends and D or L forms follow the SMILES beside them. Chains are numbered I, II in the order given. Actinocin(9to1) = Cc1c2oc3c(C)ccc(C(=O)[*:1])c3nc-2c(C(=O)[*:2])c(N)c1=O; NMeV = CN[CH](C(=O)O)C(C)C; Sar = CNCC(=O)O

How the values were obtained:
[1] = Quantitative High-Throughput drug screen in 47 multiple myeloma cell lines against the NCATS MIPE library collection: PCM6_Riken cell viability assay (AID 1919870); conditions: CellTiter-Glo ATP, 48 h; series mostly up to 45.8 µM; further: nearly all actives have a fitted effect of over 30% in size; further: potency means the concentration at half of the fitted maximal effect
Procedure, shortened: (§1)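 Cells were exposed to library compounds for 48 hours, after which ATP was measured by CellTiter-Glo. Signal was taken as median relative luminescence units.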

[2] = Quantitative High-Throughput drug screen in 47 multiple myeloma cell lines against the NCATS MIPE library collection: RPMI8226_ATCC cell viability assay (AID 1919871); conditions: RPMI8226 myeloma viability, CellTiter-Glo ATP luminescence, 48 h; series mostly up to 45.8 µM; further: nearly all actives have a fitted effect of over 30% in size; further: potency means the concentration at half of the fitted maximal effect
Procedure, shortened: as §1

[3] = Quantitative High-Throughput drug screen in 47 multiple myeloma cell lines against the NCATS MIPE library collection: OPM2_DSMZ cell viability assay (AID 1919872); conditions: OPM2 myeloma viability, CellTiter-Glo ATP luminescence, 48 h; series mostly up to 45.8 µM; further: nearly all actives have a fitted effect of over 30% in size; further: potency means the concentration at half of the fitted maximal effect
Procedure, shortened: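 CellTiter-Glo ATP luminescence gave viability after 48 h compound treatment at 37C of 500 multiple myeloma cells per well. Normalisation used DMSO-only wells as 100% and media-only wells as 0% viability; primary qHTS of approved and investigational drugs.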

[4] = Quantitative High-Throughput drug screen in 47 multiple myeloma cell lines against the NCATS MIPE library collection: KMS11_JCRBsus cell viability assay (AID 1919873); conditions: KMS11 myeloma viability, CellTiter-Glo ATP luminescence, 48 h; series mostly up to 45.8 µM; further: nearly all actives have a fitted effect of over 50% in size; further: potency means the concentration at half of the fitted maximal effect
Procedure, shortened: as §1

[5] = Quantitative High-Throughput drug screen in 47 multiple myeloma cell lines against the NCATS MIPE library collection: KMS28BM_JCRB cell viability assay (AID 1919874); conditions: CellTiter-Glo ATP, 48 h; series mostly up to 45.8 µM; further: nearly all actives have a fitted effect of over 35% in size; further: potency means the concentration at half of the fitted maximal effect
Procedure, shortened: as §1

[6] = target: Cytochrome P450 3A4 (Homo sapiens) (UniProt P08684); assay: qHTS for inhibitors of CYP3A4 against the NCATS DSHEA and TCM libraries (AID 1919971); conditions: recombinant CYP3A4 enzyme activity, luminescence qHTS; series mostly up to 34.1 µM; further: potency means the concentration at half of the fitted maximal effect
Procedure, shortened: (§2)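 Concentration-response screening with isoform-matched pro-luciferin substrates. The CYP reaction was initiated by NADPH regenerating solution and ran 30-45 min in darkness at room temperature.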

[7] = target: Cytochrome P450 2C9 (Homo sapiens) (UniProt P11712); assay: qHTS for inhibitors of CYP2C9 against the NCATS DSHEA and TCM libraries (AID 1919973); conditions: recombinant CYP2C9 enzyme activity, luminescence; series mostly up to 34.1 µM; further: potency means the concentration at half of the fitted maximal effect
Procedure, shortened: as §2

[8] = target: Cytochrome P450 2C19 (Homo sapiens) (UniProt P33261); assay: qHTS for inhibitors of CYP2C19 against the NCATS DSHEA and TCM libraries (AID 1919974); conditions: CYP2C19 enzyme inhibition, luminescence qHTS; series mostly up to 34.1 µM;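 further: luminescence from luciferin released by CYP2C19 oxidation of a pro-luciferin substrate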
Procedure, shortened: as §2

[9] = KB-3-1 P-gp reporter qHTS against the NCATS DSHEA and TCM libraries (AID 1919975); conditions: KB-3-1 parental cells, CellTiter-Glo luminescence viability, 72 h; series mostly up to 26.1 µM
Procedure, shortened: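 Parental KB-3-1 human cervical adenocarcinoma cells (500 cells/well, DMEM + 10% FBS) were treated with substances for ~72 h at 37C; viability was read by CellTiter-Glo luminescence.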

[10] = target: Cytochrome P450 2D6 (Homo sapiens) (UniProt P10635); assay: qHTS for inhibitors of CYP2D6 against the NCATS DSHEA and TCM libraries (AID 1919972); conditions: CYP2D6 enzymatic inhibition, luminescence qHTS; series mostly up to 34.1 µM
Procedure, shortened: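 CYP2D6 enzyme with pro-luciferin substrate in manufacturer buffer (typically 100 mM KPO4), preincubated 15 min RT with substances (most at 19.5 nM upward); NADPH regeneration system (1x) started 30–45 min RT reaction; P450-Glo luminescence read after 30 min; quinidine as intraplate control.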

Measured: Potency

Chain of Cytochrome P450 2D6 (Homo sapiens) (P10635 whole entry, looked up): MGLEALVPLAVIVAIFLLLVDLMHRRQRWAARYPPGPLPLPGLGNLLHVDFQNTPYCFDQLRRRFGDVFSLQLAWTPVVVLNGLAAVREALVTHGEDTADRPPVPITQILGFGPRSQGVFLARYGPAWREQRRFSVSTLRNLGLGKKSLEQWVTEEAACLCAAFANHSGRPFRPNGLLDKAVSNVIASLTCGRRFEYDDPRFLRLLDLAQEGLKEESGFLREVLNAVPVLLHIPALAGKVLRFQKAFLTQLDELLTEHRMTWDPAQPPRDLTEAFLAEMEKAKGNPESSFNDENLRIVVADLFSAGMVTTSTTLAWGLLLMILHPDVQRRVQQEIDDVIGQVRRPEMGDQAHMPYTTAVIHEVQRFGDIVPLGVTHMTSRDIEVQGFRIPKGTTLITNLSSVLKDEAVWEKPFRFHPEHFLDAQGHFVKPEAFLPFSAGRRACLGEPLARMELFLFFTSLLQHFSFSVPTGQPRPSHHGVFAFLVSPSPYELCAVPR
Chain of Cytochrome P450 2C9 (Homo sapiens) (P11712 whole entry, looked up): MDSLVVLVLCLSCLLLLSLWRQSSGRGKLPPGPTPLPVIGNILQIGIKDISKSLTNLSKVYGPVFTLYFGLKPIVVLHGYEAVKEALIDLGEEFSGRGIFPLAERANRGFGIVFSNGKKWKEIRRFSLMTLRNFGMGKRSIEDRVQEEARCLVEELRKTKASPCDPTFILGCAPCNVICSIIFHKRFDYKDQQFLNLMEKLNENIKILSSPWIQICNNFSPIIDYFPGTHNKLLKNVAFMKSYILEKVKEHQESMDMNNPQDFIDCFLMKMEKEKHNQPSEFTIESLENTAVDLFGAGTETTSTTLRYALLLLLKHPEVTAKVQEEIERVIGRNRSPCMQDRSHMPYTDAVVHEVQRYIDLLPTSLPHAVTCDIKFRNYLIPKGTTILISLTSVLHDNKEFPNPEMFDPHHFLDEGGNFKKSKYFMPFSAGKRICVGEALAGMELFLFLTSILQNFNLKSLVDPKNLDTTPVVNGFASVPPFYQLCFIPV
Chain of Cytochrome P450 3A4 (Homo sapiens) (P08684 whole entry, looked up, canonical isoform): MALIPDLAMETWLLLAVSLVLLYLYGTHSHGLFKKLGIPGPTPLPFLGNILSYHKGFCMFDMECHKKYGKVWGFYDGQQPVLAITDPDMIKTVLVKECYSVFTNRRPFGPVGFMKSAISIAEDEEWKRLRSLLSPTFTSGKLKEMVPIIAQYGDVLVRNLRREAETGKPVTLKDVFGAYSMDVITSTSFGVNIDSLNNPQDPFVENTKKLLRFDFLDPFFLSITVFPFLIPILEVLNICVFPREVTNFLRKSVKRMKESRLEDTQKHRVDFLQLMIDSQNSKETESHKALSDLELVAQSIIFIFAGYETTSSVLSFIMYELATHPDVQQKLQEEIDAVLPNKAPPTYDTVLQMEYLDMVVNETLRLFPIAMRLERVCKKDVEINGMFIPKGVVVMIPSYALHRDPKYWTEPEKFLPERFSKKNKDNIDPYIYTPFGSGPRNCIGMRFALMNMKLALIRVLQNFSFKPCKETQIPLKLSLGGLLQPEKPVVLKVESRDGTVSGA
Chain of Cytochrome P450 2C19 (Homo sapiens) (P33261 whole entry, looked up): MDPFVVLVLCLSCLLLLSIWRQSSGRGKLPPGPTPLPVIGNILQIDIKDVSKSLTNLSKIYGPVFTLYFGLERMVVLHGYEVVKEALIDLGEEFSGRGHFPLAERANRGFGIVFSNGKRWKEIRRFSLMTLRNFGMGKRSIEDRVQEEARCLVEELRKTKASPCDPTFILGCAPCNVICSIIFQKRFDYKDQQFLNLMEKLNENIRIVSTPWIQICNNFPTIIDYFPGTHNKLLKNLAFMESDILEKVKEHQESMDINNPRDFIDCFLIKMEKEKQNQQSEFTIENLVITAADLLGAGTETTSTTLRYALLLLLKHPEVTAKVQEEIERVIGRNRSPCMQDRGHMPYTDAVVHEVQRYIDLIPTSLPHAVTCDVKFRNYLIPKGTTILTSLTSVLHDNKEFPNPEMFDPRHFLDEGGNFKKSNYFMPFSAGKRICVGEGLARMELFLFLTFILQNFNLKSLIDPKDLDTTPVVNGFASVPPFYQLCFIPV

COc1cc(O)c2c(c1)C1OC1C[C@H](O)[C@H](O)C(=O)C=CC[C@H](C)OC2=O (stereo partly drawn)
active: [1] 2.35 µM | [2] 3.72 µM | [3] 2.64 µM | [4] 2350 nM | [5] 3.72 µM

COc1cc(CCc2cc(NC(=O)c3ccc(N4C[C@@H](C)N[C@@H](C)C4)cc3)n[nH]2)cc(OC)c1
active: [1] 13.2 µM | [2] 18.7 µM | [3] 13.2 µM | [4] 4690 nM | [5] 16.6 µM

COC(=O)C1C2CC3c4[nH]c5cc(OC)ccc5c4CCN3CC2CC(OC(=O)c2cc(OC)c(OC)c(OC)c2)C1OC (stereo not drawn)
inactive: [3]
active: [1] 16.6 µM | [2] 16.6 µM | [4] 29600 nM | [5] 20.9 µM

Cc1c2oc3c(C)ccc(C(=O)NC4C(=O)NC(C(C)C)C(=O)N5CCCC5C(=O)N(C)CC(=O)N(C)C(C(C)C)C(=O)OC4C)c3nc-2c(C(=O)NC2C(=O)NC(C(C)C)C(=O)N3CCCC3C(=O)N(C)CC(=O)N(C)C(C(C)C)C(=O)OC2C)c(N)c1=O (stereo not drawn) (I: TVP[Sar][NMeV] / II: TVP[Sar][NMeV]; ester I:1-I:C, II:1-II:C; linker I:N-II:N via Actinocin(9to1); configuration not given here)
inactive: [1] | [2] | [3] | [4] | [5]

CC(=O)NCC(=O)N1[C@H]2CC[C@H]1c1cc(Nc3ncc(C(F)(F)F)c(NC4CCC4)n3)ccc12
active: [1] 1.87 µM | [2] 5.9 µM | [3] 1.48 µM | [4] 66.2 nM | [5] 3.32 µM

CC(C)(O)Cn1c(NC(=O)c2ccc(-c3cn[nH]c3)s2)nc2cc(CN3CCOCC3)ccc21
active: [1] 0.418 µM | [2] 2.35 µM | [3] 2.35 µM | [4] 743 nM | [5] 0.743 µM

CCOC(=O)N1CCN([N+]([O-])=NOc2ccc([N+](=O)[O-])cc2[N+](=O)[O-])CC1
active: [1] 0.743 µM | [2] 13.2 µM | [3] 1.05 µM | [4] 332 nM | [5] 0.833 µM

CCC(C=C[C@@H]1OC(=O)C=C[C@H]1C)=C[C@H](C)CC=CC(C)=C[C@@H](C)C(=O)[C@@H](C)[C@H](O)[C@@H](C)CC(C)=CC(=O)O
active: [1] 0.0098 µM | [2] 0.0311 µM | [3] 0.0277 µM | [4] 13.9 nM | [5] 0.011 µM

CN[C@@H]1C[C@H]2O[C@@](C)([C@H]1OC)n1c3ccccc3c3c4c(c5c6ccccc6n2c5c31)C(=O)N[C@H]4O
active: [1] 0.148 µM | [2] 2.09 µM | [3] 1.05 µM | [4] 264 nM | [5] 0.469 µM

c1cncc(CN2CCC(n3ncc4c(N5CCOCC5)nc(-c5ccc6[nH]ccc6c5)nc43)CC2)c1
active: [1] 11.8 µM | [2] 6.62 µM | [3] 14.8 µM | [4] 590 nM | [5] 11.8 µM

COc1ccc([C@@H]2CNC(=O)C2)cc1OC1CCCC1
active: [1] 1.48 µM
inactive: [2] | [3] | [4] | [5]

C[C@H](NC(=O)[C@@H](O)c1cc(F)cc(F)c1)C(=O)N[C@@H]1C(=O)N(C)c2ccccc2-c2ccccc21
active: [4] 1870 nM
inactive: [1] | [2] | [3] | [5]

Cc1nc(NC(=O)N2CCC[C@@H]2C(N)=O)sc1-c1ccnc(C(C)(C)C(F)(F)F)c1
active: [2] 3.32 µM | [3] 20.9 µM | [4] 166 nM | [5] 1.18 µM
inactive: [1]

O=C1c2c(O)cccc2[C@@H]([C@@H]2O[C@H](CO)[C@@H](O)[C@H](O)[C@H]2O)c2cc(CO)cc(O)c21
inactive: [8] | [9]
active: [6] 25.1 µM | [7] 11.2 µM

COc1ccc(C(C)=O)c(O)c1
inactive: [10] | [9]

C=CC[C@@H]1C=C(C)C[C@H](C)C[C@H](OC)[C@H]2O[C@@](O)(C(=O)C(=O)N3CCCC[C@H]3C(=O)O[C@H](C(C)=C[C@@H]3CC[C@H](O)[C@H](OC)C3)[C@@H](C)[C@@H](O)CC1=O)[C@@H](C)C[C@@H]2OC
active: [1] 0.935 µM | [2] 2.09 µM | [4] 833 nM | [5] 0.833 µM

c1cc(N[C@@H]2CCNC2)nc(-c2cnc3ccc(-c4cn[nH]c4)cn23)c1
active: [1] 5.9 µM | [5] 23.5 µM
inactive: [2]
